This is an account of results in PubChem BioAssay (NCI).

Assay [1] can be described thus: NCI Yeast Anticancer Drug Screen. Data for the rad50 strain (AID 155).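 Note: 0% = growth of vehicle-only cultures of the same strain.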 As to conditions: S. cerevisiae rad50 strain growth inhibition; at 50.0 µM; stronger effect = higher value. Summed up: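 Yeast carrying a defined DNA repair defect were exposed to test compounds, and growth was compared with vehicle-treated controls to give percent inhibition.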
A short description of assay [2]: NCI Yeast Anticancer Drug Screen. Data for the mec2-1 strain (AID 157). The conditions noted are these: S. cerevisiae mec2-1 strain, at 50.0 µM, stronger effect = higher value. Summed up: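 Yeast mec2-1 mutant treated with compound. Readout: growth inhibition vs vehicle controls.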
A short description of assay [3]: NCI Yeast Anticancer Drug Screen. Data for the sgs1 mgt1 strain (AID 161).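 Note: 0% = growth of cultures given vehicle only.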 The conditions noted are these: S. cerevisiae sgs1 mgt1 strain, at 50.0 µM, stronger effect = higher value. Summed up:
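Test agents were incubated with a DNA-repair-mutant yeast strain. Growth was then read and compared against vehicle-treated controls.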

Assay [4] in a line: NCI Yeast Anticancer Drug Screen. Data for the cln2 rad14 strain (AID 165).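 Note: 0% = growth equal to vehicle treated cultures.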 The conditions noted are these: S. cerevisiae cln2 rad14 strain, at 50.0 µM, stronger effect = higher value. Summed up:
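cln2 rad14 yeast strain; compound exposure; growth inhibition read vs vehicle controls.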

A short description of assay [5]: NCI Yeast Anticancer Drug Screen. Data for the bub3 strain (AID 167). As to conditions: S. cerevisiae bub3 mutant strain, at 50.0 µM, stronger effect = higher value. Summed up:
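Compounds were applied to a genetically altered yeast strain carrying a cell-cycle control defect. Growth inhibition was scored against vehicle-treated controls.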

Assay [6] in a line: NCI Yeast Anticancer Drug Screen. Data for the mlh1 rad18 strain (AID 175). The conditions noted are these: S. cerevisiae mlh1 rad18 strain growth inhibition; at 50.0 µM; stronger effect = higher value. Summed up: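 Yeast w/ defined DNA-repair lesions; compound exposure; growth vs vehicle controls → % inhibition.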

Several values for one entry are separate records, joined by “and”; a condition that tells them apart may be missing. Equal entries are not always repeated. About 79,000 compounds went through this panel and 15% of them were active in at least one assay; those are over-represented in the sample as a whole. A number with no mark means an inactive call. Activity calls are given as the source filed them. Cut-off read from the data, not from the text of the source: active = growth inhibition above about 70%; inactive = the rest.

Consider `N.N.N.N.N#N.N#N.[Cl-].[Os+6]`, for which the growth inhibition in assay [1] was -25.4%; in assay [2], -24.1%; in assay [3], -34.6%; in assay [4] it was -7.95%; in assay [5], -35.4%.

Take `CC1(C)OP23(NC(=O)OC2(C(F)(F)F)c2ccccc2O3)OC1(C)C` (configuration not stated): the growth inhibition in assay [1] is -14.6%; in assay [2], -13.5%; in assay [3], -40.5%; in assay [4], -4.1%; in assay [5], -41.6%.

`C[N+](C)(C)CCP(=O)([O-])O`: the growth inhibition is -3.3% in assay [1]; 0% in assay [2]; 1.55% in assay [3]; -13.1% in assay [4]; -3.1% in assay [5]; 5.45% in assay [6].

Consider `C/C(=N\N=C(\[Se])N(C)C)c1ccccn1`, for which the growth inhibition in assay [1] is 86.9% (active); in assay [2], 89.9% (active); in assay [3] it was 89.7% (active); in assay [4], 89.3% (active); in assay [5], 87.1% (active).

Take `c1ccc2c(c1)ccc1[s+]cccc12`: the growth inhibition in assay [1] was 69.4%; in assay [2], 23.2%; in assay [3], 35.7%; in assay [4], 25.4%; in assay [5], 16.1%.

For the compound `CCCC(C)C1C(=O)N(C)C(=O)N(C)C1=O` (configuration not stated), the growth inhibition in assay [1] was 14.2%; in assay [2], -1%; in assay [3], 11.4%; in assay [4], 9.9%; in assay [5] it was -4.75%.

Consider `COc1nc2ccccc2nc1N1CC1`, for which the growth inhibition in assay [1] is -3.25%; in assay [2], -31%; in assay [3] it was -15%; in assay [4], 6.9%; in assay [5] it was -24.6%; in assay [6] it was -1.65%.

For `Cc1cc(Cl)ccc1N`, the growth inhibition in assay [1] is 32.4%; in assay [2], 6.1%; in assay [3], 0.65%; in assay [4] it was 12.2%; in assay [5], 24.4%.

For the compound `CCCCOCN(COCCCC)C(C)Cc1ccccc1` (configuration not stated), the growth inhibition in assay [1] is 11.7%; in assay [2], -3.3%; in assay [3], -12.5%; in assay [4], 11.1%; in assay [5], -2.25%; in assay [6] it was -21.8%.

For the compound `Cc1ccc(NC(=O)C(Cl)(Cl)Cl)cc1Cl`, the growth inhibition was 1.8% in assay [1]; 20.6% in assay [2]; 16.4% in assay [3]; -5.2% in assay [4]; 25.2% in assay [5].

Turning to `C[N+](CCCl)(CCCl)Cc1cc([N+](=O)[O-])cc([N+](=O)[O-])c1`, the growth inhibition in assay [1] is -6.05%; in assay [2], -3.05%; in assay [3], 8.9%; in assay [4], -8.6%; in assay [5] it was -1.25%.

With `CC(=O)O[C@H]1CCC2[C@@H]3CCC4c5nonc5CC[C@]4(C)C3CC[C@@]21C` (some centres not stated), the growth inhibition in assay [1] was 28.4%; in assay [2], 5.55%; in assay [3] it was 22.9%; in assay [4] it was 35.1%; in assay [5] it was 27.6%.

Turning to `Cc1cc(S(=O)(=O)[O-])ccc1-n1nc(C)[c-](N=Nc2cc(S(=O)(=O)[O-])ccc2C(=O)[O-])c1=O.[Cr+3].[Na+].[OH-]` (configuration not stated), the growth inhibition in assay [1] was -19.4%; in assay [2] it was -30.5%; in assay [3] it was -11.6%; in assay [4] it was -35.4%; in assay [5] it was -16.3%; in assay [6], -17.1%.

For `CC(C)[C@]12O[C@H]1[C@@H]1O[C@]13[C@]1(O[C@H]1C[C@H]1C4=C(CC[C@@]13C)C(=O)OC4)[C@@H]2O`, the growth inhibition in assay [1] was 4.6%; in assay [2], 2.9%; in assay [3], -20.1%; in assay [4] it was -5.1%; in assay [5], -17.2%.

With `CCC1(OC(=O)CNC)C(=O)OCc2c1cc1n(c2=O)Cc2cc3ccccc3nc2-1` (configuration not stated), the growth inhibition is 78.7% (active) in assay [1]; 83.7% (active) in assay [2]; 76.3% (active) in assay [3]; 60.2% in assay [4]; 72% (active) in assay [5].

In the case of `[C-]#[O+].[C-]#[O+].[Ni].c1ccc([PH+](CC[PH+](c2ccccc2)c2ccccc2)CC[PH+](c2ccccc2)c2ccccc2)cc1`, the growth inhibition is -23.4% in assay [1]; 0.4% in assay [2]; -22.4% in assay [3]; 3.75% in assay [4]; 7.6% in assay [5]; -10.2% in assay [6].

In the case of `CNC(=O)Oc1ccc(C=Nc2cccc([N+](=O)[O-])c2)cc1`, the growth inhibition is 2.9% in assay [1]; 37.4% in assay [2]; 14.7% in assay [3]; 0.65% in assay [4]; 34.9% in assay [5]; 32.5% in assay [6].

On to `CCC1(O)C(=O)OCc2c1cc1n(c2=O)Cc2cc3ccc(C=O)cc3nc2-1` (configuration not stated), for which the growth inhibition in assay [1] was 39.5%; in assay [2], 19%; in assay [3] it was -17.5%; in assay [4], 2.3%; in assay [5], -24.7%.

With `CC(C)CC(N)C(=O)O` (configuration not stated), the growth inhibition in assay [1] is -6% and -19.2%; in assay [2], -4.8% and 9.15%; in assay [3], -3.25% and -31.2%; in assay [4], -11.1% and -34%; in assay [5], 5.7% and -8.45%.

Turning to `CC1=C[C@H]2O[C@@H]3[C@H](O)[C@@H](O)[C@](C)(C2(COC(=O)CCl)CC1)[C@@]31CO1` (some centres not stated), the growth inhibition was 87% (active) in assay [1]; 89.7% (active) in assay [2]; 87.7% (active) in assay [3]; 90.2% (active) in assay [4]; 88.5% (active) in assay [5].

`CCOP(=S)(OCC)Oc1ccccc1`: the growth inhibition in assay [1] is -3.8%; in assay [2], -14.5%; in assay [3], -15.2%; in assay [4], -7.6%; in assay [5], -20.9%; in assay [6], 3.5%.
